These molecules were tested on glycogen synthase kinase-3 (GSK3A per assay name; protocol says GSK3B) (assay: compounds binding glycogen synthase kinase-3 – biochemical, small-molecule microarray, 635 nm fluorescence, GSK3A, primary screen (AID 1103; also: the record names both GSK3A and GSK3B)). Settings: fluorescence 635 nm, higher = more signal.
Molecule COc1cc(NN2C(C(O)c3ccc(I)cc3)C=CC3C(=O)N(c4ccccc4)C(=O)C32)cc(OC)c1OC (stereo unspecified) has a composite z-score of 1.29.
For CN(C)CCCC[C@@H]1NC(=O)[C@@H]2C[C@H](C(=O)O)[C@H](c3cccc(OCCO)c3)N2C1=O, the composite z-score was -0.461.
For CN1C(=O)C2C=CC(C(O)c3cc(C(F)(F)F)cc(C(F)(F)F)c3)N(Nc3ccccc3)C2C1=O (stereo unspecified), the composite z-score was -0.107.
In the case of C=C(/C(=C/C[C@H](OC(=O)c1ccncc1)c1ccccc1OCCO)c1cnc2ccccc2c1)C(C)C, the composite z-score is reported as 1.06.
For COC(=O)[C@@]1(Cc2ccccc2CN=[N+]=[N-])N=C(c2ccc(OCCCO)cc2)O[C@H]1c1ccccc1, the composite z-score was -0.0487.
Work on C=CCC(OC(C)=O)[C@@H]1[C@@H](N(Cc2cccc3ccccc23)C(=O)c2ccc(-c3ccccc3)cc2)c2cc(OCCCO)ccc2N1C(=O)c1ccc(-c2ccccc2)cc1 (stereo partly specified) yielded a composite z-score of -0.0259.
With COC(=O)[C@@]1(Cc2ccc(F)cc2)[C@H]2c3cc(C(=O)N(C)C)n(Cc4c(CO)[nH]cc(C)c4=O)c3C[C@H]2CN1C(=O)c1ccccc1 the composite z-score was -0.271.
CN(C)C(=O)[C@]1(CCS(=O)(=O)c2ccccc2)N=C(c2ccc(OCCCO)cc2)O[C@@H]1c1ccccc1 was tested, and the composite z-score was 1.26.
Work on CC(C)OC(=O)CC(=O)CC(O)c1ccc([N+](=O)[O-])cc1 (stereo unspecified) yielded a composite z-score of 0.132.
Molecule CCN(CC)c1ccc(N2CC=CC34O[C@@H]5/C=C\CCC(C)OC(=O)C5[C@H]3C(=O)N(C(C)CO)[C@@H]4C2=O)cc1 (stereo partly specified) has a composite z-score of -0.189.
For Cc1ccc(C(C)CC(O)C2C=CC3C(=O)N(c4ccccc4)C(=O)C3N2Nc2ccc(C#N)cc2)o1 (stereo unspecified), the composite z-score was 1.08.
